Source: PubChem BioAssay (NCI)
The panel holds about 83,000 compounds, 20% with a hit somewhere; the sample as a whole holds those more often.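 Step 1: grow cells in 96-well plates. Step 2: add test compound at a single concentration. Step 3: incubate 48 h. Step 4: record percent growth.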 Active and inactive are the calls of the source. How the source made its calls: active means growth percent below 10; inactive means the rest.

Experiments:
Assay in all cases: NCI-60 one-dose screen, 48 h (100 = growth as untreated, 0 = no growth, -100 = all killed)
HCT-15 colon = settings: 10 µM unless noted
HT29 colon = settings: 10 µM unless noted
SNB-75 CNS = settings: 10 µM unless noted
SNB-19 CNS = settings: 10 µM unless noted
U251 CNS = settings: 10 µM unless noted
PC-3 prostate = settings: 10 µM unless noted
SK-MEL-5 melanoma = settings: 10 µM unless noted
UACC-62 melanoma = settings: 10 µM unless noted
LOX IMVI melanoma = settings: 10 µM
SK-MEL-28 melanoma = settings: 10 µM unless noted
SK-MEL-2 melanoma = settings: 10 µM unless noted
SN12C renal = settings: 10 µM unless noted
UO-31 renal = settings: 10 µM unless noted
TK-10 renal = settings: 10 µM unless noted
ACHN renal = settings: 10 µM unless noted
A498 renal = settings: 10 µM unless noted
CCRF-CEM leukemia = settings: 10 µM unless noted
MOLT-4 leukemia = settings: 10 µM unless noted
CAKI-1 renal = settings: 10 µM unless noted
EKVX NSCLC = settings: 10 µM unless noted

Measured: growth

CCCCCCCCCCCC[n+]1ccccc1 (tested in a mixture with another compound)
inactive: HCT-15 colon 38.5% | ACHN renal 22.2% | A498 renal 42%
active: HT29 colon -30.1% | SNB-75 CNS -45.9% | SNB-19 CNS -10.2% | U251 CNS -24.1% | PC-3 prostate -61.8% | SK-MEL-5 melanoma -98.5% | UACC-62 melanoma -62.3% | LOX IMVI melanoma -58.3% | SK-MEL-28 melanoma -19.1% | SK-MEL-2 melanoma -83.5% | SN12C renal -15.9% | UO-31 renal 1.25% | TK-10 renal -47.5% | CCRF-CEM leukemia -2.6% | MOLT-4 leukemia -30.6%

NC(=S)N/N=C\c1nccc2c(C(F)(F)F)cccc12
active: U251 CNS 5.79% | SK-MEL-5 melanoma -41.5% | UACC-62 melanoma -3.16% | LOX IMVI melanoma 4.01% | SK-MEL-2 melanoma -7.77% | UO-31 renal -35.2% | CAKI-1 renal -2.51% | CCRF-CEM leukemia -9.85% | MOLT-4 leukemia -40.2%
inactive: HCT-15 colon 28.6% | HT29 colon 18.5% | SNB-75 CNS 11.6% | SNB-19 CNS 30.6% | PC-3 prostate 18.6% | SK-MEL-28 melanoma 26.6% | SN12C renal 17.2% | TK-10 renal 17%

COC(=O)c1cc([N+](=O)[O-])cc([N+](=O)[O-])c1Cl
active: HCT-15 colon -4.09% | HT29 colon -85.2% | U251 CNS 9.52% | TK-10 renal -41.3%
inactive: SNB-75 CNS 90.4% | SNB-19 CNS 104% | PC-3 prostate 97% | SK-MEL-5 melanoma 107% | UACC-62 melanoma 90.6% | LOX IMVI melanoma 57.7% | SK-MEL-28 melanoma 108% | SK-MEL-2 melanoma 87.4% | SN12C renal 99.8% | UO-31 renal 79.1% | ACHN renal 15.6% | CCRF-CEM leukemia 29.8% | MOLT-4 leukemia 26.6%

CN(C)c1ccc(/C=C/c2sc3ccc4ccccc4c3[n+]2C)cc1
active: HCT-15 colon 0.902% | HT29 colon -100% | SNB-75 CNS -95.6% | SNB-19 CNS -32.5% | U251 CNS -51.2% | PC-3 prostate -38% | SK-MEL-5 melanoma -100% | UACC-62 melanoma -75% | LOX IMVI melanoma -35.3% | SK-MEL-28 melanoma -56.6% | EKVX NSCLC -13.6% | SN12C renal -54.3% | TK-10 renal -42.1% | ACHN renal -49.3% | CAKI-1 renal -10.9% | A498 renal -20.8% | CCRF-CEM leukemia -8.92% | MOLT-4 leukemia -26.7%
inactive: UO-31 renal 15.9%

O=C(Nc1ccc(Cl)c(Cl)c1)Nc1ccccc1O
inactive: HCT-15 colon 78.5% | HT29 colon 112% | SNB-75 CNS 67% | SNB-19 CNS 85.8% | U251 CNS 85.7% | PC-3 prostate 38.1% | SK-MEL-5 melanoma 74.5% | UACC-62 melanoma 42.8% | LOX IMVI melanoma 70.4% | SK-MEL-28 melanoma 107% | SK-MEL-2 melanoma 77% | EKVX NSCLC 80.4% | UO-31 renal 55.8% | TK-10 renal 116% | ACHN renal 76.5% | A498 renal 106% | CCRF-CEM leukemia 37.1% | MOLT-4 leukemia 61.1%

COc1cc(-c2ccc(-[n+]3nc(-c4ccc([N+](=O)[O-])cc4)nn3-c3ccc([N+](=O)[O-])cc3)c(OC)c2)ccc1-[n+]1nc(-c2ccc([N+](=O)[O-])cc2)nn1-c1ccc([N+](=O)[O-])cc1
active: HT29 colon -6.65% | SNB-75 CNS -35.8% | LOX IMVI melanoma -75.5% | SK-MEL-2 melanoma 1.62% | SN12C renal 2.95% | UO-31 renal 6.95% | TK-10 renal -9.35% | CAKI-1 renal -9.54% | A498 renal -22.2%
inactive: HCT-15 colon 29.7% | SNB-19 CNS 40.8% | U251 CNS 43.9% | PC-3 prostate 47.9% | SK-MEL-5 melanoma 47.4% | UACC-62 melanoma 85.9% | SK-MEL-28 melanoma 73.1% | CCRF-CEM leukemia 12.7% | MOLT-4 leukemia 17.9%

CCCCCCCCCCCC(=O)OC(C)C(=O)NCCCC (configuration not stated)
inactive: HCT-15 colon 106% | HT29 colon 101% | SNB-75 CNS 105% | SNB-19 CNS 106% | U251 CNS 93.7% | PC-3 prostate 95.8% | SK-MEL-5 melanoma 102% | UACC-62 melanoma 103% | LOX IMVI melanoma 93.6% | SK-MEL-28 melanoma 121% | SK-MEL-2 melanoma 108% | SN12C renal 102% | UO-31 renal 94.5% | TK-10 renal 90.8% | ACHN renal 116% | CAKI-1 renal 99.1% | CCRF-CEM leukemia 101% | MOLT-4 leukemia 87.7%

COC(=O)C(=[N+]=[N-])C(=O)c1ccc([N+](=O)[O-])o1
inactive: HCT-15 colon 10.5% | HT29 colon 61.5% | SNB-75 CNS 103% | SNB-19 CNS 92.9% | U251 CNS 88.7% | PC-3 prostate 74% | SK-MEL-5 melanoma 93.6% | UACC-62 melanoma 74% | LOX IMVI melanoma 78.9% | SK-MEL-28 melanoma 109% | SK-MEL-2 melanoma 95.5% | SN12C renal 90.9% | UO-31 renal 89.7% | ACHN renal 67.1% | CAKI-1 renal 104% | A498 renal 69.1% | CCRF-CEM leukemia 83.9% | MOLT-4 leukemia 93.6%

O=[N+]([O-])c1ccc(C2N(Cc3ccc(Cl)cc3)CCN2Cc2ccc(Cl)cc2)cc1
inactive: HCT-15 colon 84.9% | HT29 colon 73.3% | SNB-75 CNS 74.1% | SNB-19 CNS 96.7% | U251 CNS 87.6% | PC-3 prostate 82.3% | SK-MEL-5 melanoma 88.8% | UACC-62 melanoma 102% | LOX IMVI melanoma 96.9% | SK-MEL-28 melanoma 96.3% | SK-MEL-2 melanoma 101% | SN12C renal 90.7% | UO-31 renal 48.5% | TK-10 renal 80.5% | ACHN renal 81.6% | CAKI-1 renal 72.7% | A498 renal 88.4% | MOLT-4 leukemia 80.3%

CN1CCC(CN2c3ccccc3Sc3ccccc32)C1 (configuration not stated)
inactive: HCT-15 colon 83.9% | HT29 colon 45.8% | SNB-75 CNS 57.7% | SNB-19 CNS 98.1% | U251 CNS 91.1% | PC-3 prostate 63.6% | SK-MEL-5 melanoma 76.6% | UACC-62 melanoma 90.4% | LOX IMVI melanoma 76.5% | SK-MEL-2 melanoma 114% | EKVX NSCLC 107% | SN12C renal 97.1% | UO-31 renal 60.2% | TK-10 renal 92% | ACHN renal 86.1% | CAKI-1 renal 79.4% | A498 renal 109% | MOLT-4 leukemia 79.1%

O=C(/C=C/c1ccccc1)c1ccccc1O
inactive: HCT-15 colon 67.3% | HT29 colon 84.5% | SNB-75 CNS 63.7% | SNB-19 CNS 80.1% | U251 CNS 61.1% | PC-3 prostate 92.9% | SK-MEL-5 melanoma 94.9% | UACC-62 melanoma 85.8% | LOX IMVI melanoma 34.9% | SK-MEL-28 melanoma 93.9% | EKVX NSCLC 89.2% | SN12C renal 92.1% | UO-31 renal 64.6% | TK-10 renal 94.3% | CAKI-1 renal 75.2% | A498 renal 98.3% | MOLT-4 leukemia 70.2%

c1csc(-c2[nH]nc3c2CCc2ccccc2-3)c1
inactive: HCT-15 colon 30.7% | HT29 colon 92.4% | SNB-75 CNS 55.6% | SNB-19 CNS 70.3% | U251 CNS 78.1% | PC-3 prostate 81.7% | SK-MEL-5 melanoma 84.8% | UACC-62 melanoma 90% | LOX IMVI melanoma 97.5% | SK-MEL-28 melanoma 104% | SN12C renal 93.5% | UO-31 renal 53.8% | TK-10 renal 27.8% | ACHN renal 82.3% | CAKI-1 renal 79% | A498 renal 77.7% | CCRF-CEM leukemia 98.1% | MOLT-4 leukemia 69.6%

CC(=O)c1ccc2c(c1)CCc1ccccc1-2
inactive: HCT-15 colon 93.9% | HT29 colon 102% | SNB-75 CNS 87.1% | SNB-19 CNS 103% | U251 CNS 95.6% | PC-3 prostate 100% | SK-MEL-5 melanoma 99.6% | UACC-62 melanoma 109% | LOX IMVI melanoma 113% | SK-MEL-28 melanoma 101% | SN12C renal 109% | UO-31 renal 105% | TK-10 renal 99.9% | CAKI-1 renal 101% | A498 renal 63.1% | CCRF-CEM leukemia 109% | MOLT-4 leukemia 114%

Cc1ccc(/C=C2\CNC/C(=C\c3ccc(C)cc3)C2=O)cc1
inactive: SNB-75 CNS 29% | SK-MEL-2 melanoma 61% | TK-10 renal 16.9%
active: HCT-15 colon -33.8% | HT29 colon -35.8% | SNB-19 CNS -52.6% | U251 CNS -63.4% | PC-3 prostate 6.55% | SK-MEL-5 melanoma -96.7% | UACC-62 melanoma -89% | LOX IMVI melanoma -69.2% | EKVX NSCLC -67.4% | SN12C renal -61.3% | UO-31 renal -81.2% | ACHN renal -82.5% | CAKI-1 renal -44.1% | CCRF-CEM leukemia -3.56% | MOLT-4 leukemia -11.4%

CC12CCC(O)CC1=CCC1C2CCC2(C)C3=NN=CC3CC12 (configuration not stated)
inactive: HCT-15 colon 95.1% | HT29 colon 99% | SNB-75 CNS 93.7% | SNB-19 CNS 103% | U251 CNS 101% | PC-3 prostate 103% | SK-MEL-5 melanoma 96.4% | UACC-62 melanoma 92.5% | LOX IMVI melanoma 100% | SK-MEL-28 melanoma 103% | EKVX NSCLC 81.9% | SN12C renal 105% | UO-31 renal 105% | TK-10 renal 108% | ACHN renal 97.7% | CAKI-1 renal 127% | A498 renal 124% | MOLT-4 leukemia 83.8%

C/C=C/c1cc2c(c(=O)o1)C(=O)[C@@H](O)[C@H](C)O2
active: HCT-15 colon -25.4% | SNB-75 CNS -23.4% | UO-31 renal 0.0978% | TK-10 renal 5.77%
inactive: HT29 colon 13% | SNB-19 CNS 94.9% | U251 CNS 40.4% | PC-3 prostate 11.3% | SK-MEL-5 melanoma 95.2% | UACC-62 melanoma 80.5% | LOX IMVI melanoma 25.2% | SK-MEL-2 melanoma 72.9% | EKVX NSCLC 95% | SN12C renal 97.6% | ACHN renal 26.3% | CAKI-1 renal 43.3% | A498 renal 125% | MOLT-4 leukemia 43.6%

CCCCCCCCCCCCSC(=N)N
inactive: SNB-19 CNS 69% | PC-3 prostate 33% | SK-MEL-5 melanoma 38.5% | UACC-62 melanoma 107% | SK-MEL-28 melanoma 52.7% | SN12C renal 51.3% | TK-10 renal 87.4% | A498 renal 80.8%
active: HCT-15 colon -21.4% | HT29 colon -64.4% | SNB-75 CNS 8.5% | U251 CNS -10.1% | LOX IMVI melanoma -70.8% | UO-31 renal -27.2% | ACHN renal -12.6% | CAKI-1 renal -7.66% | CCRF-CEM leukemia -22.8% | MOLT-4 leukemia -37.1%

CCOc1ccc(Nc2nc3c(s2)C(=O)c2ccccc2C3=O)cc1
inactive: HCT-15 colon 30.4% | HT29 colon 115% | SNB-75 CNS 76.3% | SNB-19 CNS 89.9% | U251 CNS 78.9% | PC-3 prostate 57.4% | SK-MEL-5 melanoma 62.1% | UACC-62 melanoma 56.6% | SK-MEL-28 melanoma 106% | EKVX NSCLC 96.4% | SN12C renal 51.3% | UO-31 renal 72.9% | TK-10 renal 127% | ACHN renal 75.1% | CAKI-1 renal 74.2% | A498 renal 76.7% | CCRF-CEM leukemia 51.4% | MOLT-4 leukemia 48.5%
active: LOX IMVI melanoma -5.52%
